# Compounds with a hit are over-represented: about 2.2% of the library has one in this group of screens.
# IEC-6 cytotox: IEC-6 cytotoxicity, counter-screen for KLF5 inhibitors; inhibition, % at 5 µM; 290,000 tested, 0.78% active; luminescence viability; in the data active means inhibition above about 22%;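 further: 0% = plate median of test compound wells and 100% = cytotoxic reference compound wells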
# BaF3 parental: parental Ba/F3 viability inhibition as JAK2V617F counter-screen | CellTiter-Glo ATP luminescence | 220,000 tested, 1.1% active | inhibition, % at 5.6 µM | AID 1486;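 active means inhibition above a per-campaign cutoff, the mean inhibition of all tested compounds plus 3 SD, cut at about 27% in these data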;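 further: 0% = DMSO wells and 100% = JAK Inhibitor I control wells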
# APP 5UTR inh: APP translation inhibition | SH-SY5Y APP 5'UTR-luciferase reporter, luminescence | inhibition, % at 2 µM | 190,000 tested, 0.82% active | AID 1285;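 active means inhibition above a set limit, derived from the sample mean plus 3 SD, cut at about 45% in these data; inconclusive means one replicate passes the limit while the other fails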
# KLF5 inhibitor: suppresses KLF5 promoter-driven expression. DLD-1 KLF5 promoter-luciferase reporter, luminescence. inhibition, % at 5 µM. 290,000 tested, 0.23% active;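 active means inhibition above a per-plate limit of that plate's mean compound inhibition plus 3 SD, cut at about 60% in these data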;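 further: 0% = DMSO wells and 100% = LY294002 at 200 µM; higher means less KLF5 promoter-driven luciferase light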
# Ba/F3 V617F tox: reduce viability of Ba/F3 cells dependent on JAK2V617F | Ba/F3 EpoR-JAK2V617F viability, ATP luminescence | AID 1446 | 220,000 tested, 1.1% active | inhibition, % at 5.6 µM;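 active means inhibition above the campaign mean plus 3 SD over all tested compounds, cut at about 24% in these data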;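 further: cytokine-independent growth of Ba/F3 cells driven by EpoR plus mutant JAK2; 0% = DMSO-treated cells and 100% = JAK inhibitor I control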
# aSyn UTR inh: 5' untranslated region of α-synuclein, MLPCN primary screen. alpha-synuclein 5'UTR reporter, inhibitor activity. inhibition, % (tested at 7.5 µM). 300,000 tested, 0.82% active. AID 1813; in the data active means inhibition above about 60%; inconclusive means no clear call, values can overlap the other calls;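 further: H4 neuroglioblastoma cells stably carrying SNCA 5'UTR luciferase fusion; 0% = DMSO wells and 100% = positive control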
# The depositor's hits bear a star; ? = inconclusive; . = no result given.
SMILES,IEC-6 cytotox,BaF3 parental,APP 5UTR inh,KLF5 inhibitor,Ba/F3 V617F tox,aSyn UTR inh
COc1cc(/C=C2\SC(=Nc3ccccc3OC)NC2=O)ccc1O,7,.,.,16,.,-1
COC(=O)C1=C(CS(=O)(=O)c2cc(OC)ccc2OC)NC(=O)NC1c1ccc(O)c(OC)c1 (stereo unspecified),1,.,.,-13,.,6
Cc1[nH]nc2c1C(c1ccccn1)N(c1ccc(Br)cc1)C2=O (stereo unspecified),-1,95*,3,-3,-2,0
O=C(N/N=C/c1ccccc1)c1[nH]c2ccc(Br)cc2c1-c1ccccc1,-5,0,88*,7,-2,9
CC(=O)O[C@H]1C(=O)[C@]2(C)[C@H]([C@H](OC(=O)c3ccccc3)[C@]3(O)C[C@H](OC(=O)[C@H](O)[C@@H](NC(=O)c4ccccc4)c4ccccc4)C(C)=C1C3(C)C)[C@]1(OC(C)=O)CO[C@@H]1C[C@@H]2O,.,.,.,.,.,95*
Cc1ccc(C)c(OCC(O)CN2CCC(CN3C(=O)c4cccc5cccc(c45)C3=O)CC2)c1 (stereo unspecified),-5,6,69*,9,-2,4
Cc1cccc2nc3c(nc12)-c1ccccc1C3=O,8,-1,.,-6,2,-106
C#CCOCCOCCOCCNc1nc(N2CCN(C(=O)CCCCCCCCCCNC(=O)[C@H](CCCCN)n3cc(C[C@@H](C)CC)nn3)CC2)nc(N2CCN(C(=O)CCCCCCCCCCNC(=O)[C@H](CCCCN)n3cc(C[C@@H](C)CC)nn3)CC2)n1,.,.,.,.,.,107*
CC(C)Oc1cccc(NC(=O)c2cnccc2C(F)(F)F)c1,1,-2,.,-19,-4,-10
C/C(=N\NC(=O)c1cc(C2CC2)nc2ccccc12)c1ccc(C)s1,4,3,3,-20,-4,18
O=C(NC(=S)NNC(=O)c1cnccn1)c1ccc(F)cc1,0,3,8,1,-3,70*
O=C(COC(=O)CN1C(=O)c2ccccc2C1=O)Nc1ccc(S(=O)(=O)N2CCCC2)cc1,1,2,50*,-19,-2,-11
Cc1cc(OCC(=O)Nc2ccc(N3CCN(C)CC3)cc2)ccc1Cl,-8,.,.,-66,.,-43
CC(C)CC(NC(=O)C(CO)NC(=O)C1CCC(=O)N1)C(N)=O (stereo unspecified),-1,2,-10,-21,-2,1
CC(C)/C=C/CN1CCN(CCCc2ccccc2)C(CCO)C1 (stereo unspecified),-2,.,.,-36,.,-1
CC(C)NC(=O)Cn1c(SCC(=O)N2c3ccccc3CC2C)nc2ccccc21 (stereo unspecified),-4,95*,0,-33,3,28
C/C(CC(=O)N1CCCC1)=N\NC(=O)c1cc2ccccc2cc1O,0,3,.,-15,4,-18
Cc1cc(C)c[n+](C(C)C(=O)c2ccc(-c3ccccc3)cc2)c1 (stereo unspecified),-2,65*,6,-30,66*,12
Cc1ccc(CNC(=O)Nc2ccc(F)cc2)n1C,0,.,.,5,.,-27
Fc1cccc(NC(=S)NNc2ccccc2)c1,6,.,.,-12,.,-140
COc1ccc(CC(=O)Nc2ccc(-c3cn4ccccc4n3)cc2)cc1,5,3,58*,-85,-3,-124
CCCCC(=O)NC(c1ccc(Cl)cc1Cl)c1ccc2cccnc2c1O (stereo unspecified),7,.,.,45,.,92*
N#C/C(=C\c1ccc(OCc2ccc(C(=O)O)cc2)cc1)C(=O)N1CCOCC1,0,8,56*,40,2,93*
CC(=O)OCCc1[nH]c2ccccc2c1C,7,.,.,-12,.,-26
O=C(c1cccc(-c2ccccc2F)c1)N1CC[C@@H](N2CCC(O)CC2)[C@H](O)C1,0,.,.,-1,.,4
SMILES,IEC-6 cytotox,BaF3 parental,APP 5UTR inh,KLF5 inhibitor,Ba/F3 V617F tox,aSyn UTR inh
Cc1cccc(-n2ncc3c(N4CCOCC4)ncnc32)c1,3,12,-67,42,8,77*
CCN(CC)S(=O)(=O)c1ccc(N/N=C(\C)c2ccncc2)nc1,-2,.,.,16,.,15
O=C1NC(=O)C(c2cccs2)(c2cccs2)N1,10,.,.,-9,.,1
NC(=O)c1ccsc1NC(=O)COC(=O)C1CC2CCCC(C1)C2=O (stereo unspecified),-8,-7,.,-9,-3,11
CN(C)c1ccc(-c2nc3ccccc3n2C)cc1,12,53*,-98,-14,44*,?
COc1ccc(OC)c(/C=C/C(=O)N(C)CC(=O)Nc2cc(C)ccc2C)c1,3,-1,66*,-36,-3,18
Cc1nc2ccc(CN(C)c3ccc(C(=O)N[C@@H](CCC(=O)O)C(=O)O)s3)cc2c(=O)[nH]1,.,.,.,.,.,103*
O=C(N/N=C(\c1ccccc1)c1ccccn1)c1cccc([N+](=O)[O-])c1,89*,91*,85*,67*,99*,99*
O=C(O)CSc1ncnc2sc3c(c12)CCCC3,2,90*,-13,-20,-1,-8
O=C(Nc1nc2ccccc2n1CCN1CCOCC1)c1cn(-c2ccccc2)nc1-c1ccccc1,-5,5,4,-4,1,83*
Nc1ncnc2c1ncn2[C@H]1C[C@H](O)[C@@H](CO)O1,5,9,-4,-26,1,.
CCCn1c(=O)c(C(=O)OCC)c(O)c2cc(Br)ccc21,5,7,-12,-17,2,3
Cc1cc(C)n2nc(-c3ccco3)nc2n1,-2,1,-1,-15,-1,5
Cc1ccc(C(=O)O/N=C(\N)c2ccccn2)cc1C,3,.,.,43,.,46
S=C(c1ccc(-c2ccccc2)cc1)N1CCOCC1,-9,.,.,-35,.,64*
CSc1ccccc1NC(=O)CO/N=C(\C)c1cc2ccccc2o1,36*,3,-27,-20,-2,-32
O=S(=O)(Nc1cc(Sc2cccc3cccnc23)c(O)c2ccccc12)c1ccccc1,98*,3,75*,13,-1,-139
Cc1cc(C)c2c(=O)[nH]c(SCC(=O)N3CCCCC3)nc2n1,5,37*,25,7,37*,-10
Cc1ccc(CNC(=O)C2CC(c3ccccc3F)=NO2)cc1 (stereo unspecified),.,.,.,.,.,-7
COc1ccc(Br)cc1/C=N/NC(=O)c1ccco1,2,3,-10,17,3,-1
COc1ccc(-n2c(-c3ccc(Br)cc3)c[n+]3c2CCCCC3)cc1,18,64*,0,-30,76*,2
COCCCNC(=O)C1CCCN(S(=O)(=O)c2ccc(C)cc2)C1 (stereo unspecified),-4,3,12,-18,-2,11
Cc1ccsc1CNS(=O)(=O)c1ccc(F)cc1,4,.,.,-25,.,2
O=C(NC(=S)NC1CCCCCCCCCCC1)c1cccnc1,-4,65*,2,-9,-2,31
COCCCn1c(=O)c2ccccc2n(Cc2cc(C(=O)OC)ccc2OC)c1=O,2,.,.,-7,.,19
Cc1[nH]n(-c2ccccc2)c(=O)c1N=Nc1ccccc1O,0,13,58*,8,0,?
